Test results: PubChem BioAssay
The source made the active and inactive calls.

What was measured:
[1] = system: Plasmodium falciparum Sir2 (PF13_0152, Sir2A); test: Plasmodium falciparum Sir2A binding compounds – biochemical, small-molecule microarray, 635 nm fluorescence, primary screen (AID 1098); conditions: fluorescence 635 nm, higher = more signal;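 further: score merges spot fluorescence intensity with its signal-to-noise ratio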
[2] = probe aDKK1 binding to arrayed compounds – biochemical, biotinylated probe, 635/667 nm fluorescence, primary screen (AID 1099); conditions: small-molecule microarray, higher = more signal;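 further: score merges 667nm spot fluorescence with signal to noise across triplicate slides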
[3] = probe aCHRDL2 binding to arrayed compounds – biochemical, biotinylated probe, 635/667 nm fluorescence, primary screen (AID 1100); conditions: small-molecule microarray, higher = more signal
[4] = change in splice reporter luminescence, either direction, cell-based, HEK293, spliceosome inhibition project, primary screen (AID 1101); conditions: HEK293 splicing luciferase reporter, 24 h, higher = more signal, called active from +8 up or from −8 down;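 further: HEK293 cells carrying a splicing-competent luciferase reporter gene; test concentration not given here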
[5] = target: Fibroblast growth factor 10 (Homo sapiens) (UniProt O15520); test: compounds binding fibroblast growth factor 10 – biochemical, small-molecule microarray, 635 nm fluorescence, primary screen (AID 1102); conditions: FGF10 binding, fluorescence 635 nm, higher = more signal
[6] = system: glycogen synthase kinase-3 (GSK3A per assay name; protocol says GSK3B); test: compounds binding glycogen synthase kinase-3 – biochemical, small-molecule microarray, 635 nm fluorescence, GSK3A, primary screen (AID 1103); conditions: fluorescence 635 nm, higher = more signal; further: the record names both GSK3A and GSK3B
[7] = target: Epidermal growth factor receptor (Homo sapiens) (UniProt P00533); test: compounds binding epidermal growth factor receptor – biochemical, small-molecule microarray, 635 nm fluorescence, primary screen (AID 1104); conditions: EGFR binding, higher = more signal;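 further: score merges 667 nm emission intensity with spot signal to noise over triplicate slides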
[8] = target: Follistatin-related protein 3 (Homo sapiens) (UniProt O95633); test: compounds binding follistatin-related protein 3 – biochemical, small-molecule microarray, 635 nm fluorescence, primary screen (AID 1105); conditions: FSTL3 binding, higher = more signal;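 further: score merges emission near 667 nm and signal to noise per printed spot across three slides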
[9] = target: Dickkopf-related protein 1 (Homo sapiens) (UniProt O94907); test: small molecules binding DKK1 protein – biochemical, small-molecule microarray, 635 nm fluorescence scan, primary screen (AID 1106); conditions: higher = more signal;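 further: score merges emission near 667 nm with signal to noise over three replicate slides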
[10] = system: Inhibin beta A chain (activin A); test: small molecules binding activin A – biochemical, small-molecule microarray, 635 nm fluorescence scan, primary screen (AID 1107); conditions: INHBA, higher = more signal;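 further: mouse activin A protein probed at 4.33 µg/mL on printed slides; score merges bound-protein fluorescence near 667 nm with spot signal-to-noise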
[11] = system: Human papillomavirus type 1a protein E7 (residues 44-93); test: small molecules binding HPV E7 44-93 – biochemical, small-molecule microarray, residues 44-93, 635 nm fluorescence, primary screen (AID 1108); conditions: fluorescence 635 nm, higher = more signal;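 further: E7 fragment applied at 1 µg/mL in TBST for 1 h at 4 C; score combines spot fluorescence with its signal to noise ratio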
[12] = hepatitis C replication reporter changes, two-sided – Huh7 cells, luciferase reporter, HCV replication inhibitor project, primary screen (AID 1109); conditions: Huh7 HCV replicon luciferase reporter, 48 h; higher = more signal;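 further: huh7 hepatoma cells harbouring a luciferase neomycin HCV replicon reporter; luciferase luminescence as measure of HCV replicon replication; test concentration not given here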
[13] = target: Left-right determination factor 2 (Homo sapiens) (UniProt O00292); test: small molecules binding LEFTY2 protein – biochemical, small-molecule microarray, 635 nm fluorescence scan, primary screen (AID 1110); conditions: higher = more signal
[14] = target: Calmodulin-1 (Homo sapiens) (UniProt P0DP23); test: small molecules binding calmodulin-1 with EGTA – biochemical, small-molecule microarray, Cy5-labelled CALM1, profiling panel (AID 1111); conditions: Cy5-CALM1 binding fluorescence, higher = more signal;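 further: labelled calmodulin applied in Tris saline Tween buffer holding calcium plus EGTA and DTT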
[15] = target: Calmodulin-1 (Homo sapiens) (UniProt P0DP23); test: small molecules binding Ca-loaded calmodulin-1 – biochemical, small-molecule microarray, Cy5-labelled CALM1, plus calcium, artefact control for SMM control-protein annotation, profiling panel (AID 1112); conditions: Cy5-CALM1 binding fluorescence, higher = more signal;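 further: score merges spot fluorescence with signal to noise from triplicate slides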
[16] = probe aWnt5a binding to arrayed compounds – biochemical, biotinylated probe, 635/667 nm fluorescence, primary screen (AID 1113); conditions: small-molecule microarray, higher = more signal;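 further: score merges 667 nm fluorescence intensity with signal-to-noise per printed feature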
[17] = probe aShh binding to arrayed compounds – biochemical, biotinylated probe, 635/667 nm fluorescence, primary screen (AID 1114); conditions: small-molecule microarray, higher = more signal;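 further: probe is biotin-labelled aShh protein from a stem cell growth factor screen; measures binding of labelled protein to compounds printed on the slide; score merges feature fluorescence at 667 nm with signal-to-noise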
[18] = probe aNog binding to arrayed compounds – biochemical, biotinylated probe, 635/667 nm fluorescence, primary screen (AID 1115); conditions: small-molecule microarray, higher = more signal;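 further: probe is biotinylated aNog protein used at 0.15 µg/mL for 1 h at 4 C; z-score combines 667 nm fluorescence of each spot with its signal to noise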
[19] = target: Torsin-1A-interacting protein 1 (Homo sapiens) (UniProt Q5JTV8); test: compound microarray binding of lysate hLAP1 – cell lysate, small-molecule microarray, COS7 lysate, 635/667 nm fluorescence, primary screen (AID 1116); conditions: 635 nm fluorescence, higher = more signal
[20] = target: Alpha-bungarotoxin (Bungarus multicinctus) (UniProt P60615); test: compounds binding labelled alpha-BTX control protein – biochemical, small-molecule microarray, Alexa647 label, 635/667 nm fluorescence, artefact control for SMM control protein annotation, profiling panel (AID 1117); conditions: alpha-BTX-A647 binding fluorescence, higher = more signal
Chain of Alpha-bungarotoxin (Bungarus multicinctus) (P60615 whole entry, looked up): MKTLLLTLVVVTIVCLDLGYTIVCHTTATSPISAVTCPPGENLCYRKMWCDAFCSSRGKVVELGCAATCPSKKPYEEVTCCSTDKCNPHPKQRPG

Chain of Follistatin-related protein 3 (Homo sapiens) (O95633 whole entry, looked up): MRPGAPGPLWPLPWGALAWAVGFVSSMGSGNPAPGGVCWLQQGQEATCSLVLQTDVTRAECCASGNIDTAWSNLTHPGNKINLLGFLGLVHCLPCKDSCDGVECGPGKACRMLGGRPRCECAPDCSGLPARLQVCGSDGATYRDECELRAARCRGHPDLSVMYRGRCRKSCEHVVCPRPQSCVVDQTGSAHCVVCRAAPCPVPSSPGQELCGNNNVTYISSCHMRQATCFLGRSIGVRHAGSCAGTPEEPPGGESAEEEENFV
Chain of Torsin-1A-interacting protein 1 (Homo sapiens) (Q5JTV8 whole entry, looked up): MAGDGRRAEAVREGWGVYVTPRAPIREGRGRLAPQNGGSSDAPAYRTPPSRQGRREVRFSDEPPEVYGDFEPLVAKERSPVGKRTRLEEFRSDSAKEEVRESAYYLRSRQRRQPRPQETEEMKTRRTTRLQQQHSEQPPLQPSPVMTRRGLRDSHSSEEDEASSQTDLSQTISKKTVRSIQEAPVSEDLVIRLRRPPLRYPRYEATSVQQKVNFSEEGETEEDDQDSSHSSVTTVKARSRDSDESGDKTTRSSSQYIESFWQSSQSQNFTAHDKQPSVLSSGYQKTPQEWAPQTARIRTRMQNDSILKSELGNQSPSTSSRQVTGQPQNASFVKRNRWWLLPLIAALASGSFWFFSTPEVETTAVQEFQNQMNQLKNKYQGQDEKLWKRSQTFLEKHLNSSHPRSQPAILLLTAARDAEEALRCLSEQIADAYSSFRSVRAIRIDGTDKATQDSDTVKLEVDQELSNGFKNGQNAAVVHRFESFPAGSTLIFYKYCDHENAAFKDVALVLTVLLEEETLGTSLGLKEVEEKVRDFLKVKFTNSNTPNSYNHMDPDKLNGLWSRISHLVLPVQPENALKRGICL
Chain of Left-right determination factor 2 (Homo sapiens) (O00292 whole entry, looked up): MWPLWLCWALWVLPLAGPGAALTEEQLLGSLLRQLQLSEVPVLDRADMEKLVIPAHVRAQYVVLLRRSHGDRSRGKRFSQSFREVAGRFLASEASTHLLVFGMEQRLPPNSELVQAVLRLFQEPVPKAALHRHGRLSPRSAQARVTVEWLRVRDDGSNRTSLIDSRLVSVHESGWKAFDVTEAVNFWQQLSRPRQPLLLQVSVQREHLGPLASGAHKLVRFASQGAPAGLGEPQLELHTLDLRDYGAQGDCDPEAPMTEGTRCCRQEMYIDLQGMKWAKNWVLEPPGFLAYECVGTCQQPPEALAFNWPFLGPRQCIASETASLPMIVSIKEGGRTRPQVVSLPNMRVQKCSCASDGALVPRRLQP
Chain of Fibroblast growth factor 10 (Homo sapiens) (O15520 whole entry, looked up): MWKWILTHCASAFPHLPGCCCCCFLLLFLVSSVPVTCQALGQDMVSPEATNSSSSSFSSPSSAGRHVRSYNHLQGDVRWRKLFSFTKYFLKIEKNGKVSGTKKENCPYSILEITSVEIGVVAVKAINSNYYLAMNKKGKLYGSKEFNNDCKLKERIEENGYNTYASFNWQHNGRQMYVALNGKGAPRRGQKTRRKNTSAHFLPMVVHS
Chain of Dickkopf-related protein 1 (Homo sapiens) (O94907 whole entry, looked up): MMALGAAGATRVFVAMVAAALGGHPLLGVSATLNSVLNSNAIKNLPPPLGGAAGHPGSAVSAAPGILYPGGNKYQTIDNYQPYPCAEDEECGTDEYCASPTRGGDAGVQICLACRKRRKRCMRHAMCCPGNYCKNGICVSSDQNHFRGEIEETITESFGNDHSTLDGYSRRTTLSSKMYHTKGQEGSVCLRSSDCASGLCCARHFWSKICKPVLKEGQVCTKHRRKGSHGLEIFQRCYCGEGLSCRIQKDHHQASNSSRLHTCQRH
Chain of Epidermal growth factor receptor (Homo sapiens) (P00533 whole entry, looked up): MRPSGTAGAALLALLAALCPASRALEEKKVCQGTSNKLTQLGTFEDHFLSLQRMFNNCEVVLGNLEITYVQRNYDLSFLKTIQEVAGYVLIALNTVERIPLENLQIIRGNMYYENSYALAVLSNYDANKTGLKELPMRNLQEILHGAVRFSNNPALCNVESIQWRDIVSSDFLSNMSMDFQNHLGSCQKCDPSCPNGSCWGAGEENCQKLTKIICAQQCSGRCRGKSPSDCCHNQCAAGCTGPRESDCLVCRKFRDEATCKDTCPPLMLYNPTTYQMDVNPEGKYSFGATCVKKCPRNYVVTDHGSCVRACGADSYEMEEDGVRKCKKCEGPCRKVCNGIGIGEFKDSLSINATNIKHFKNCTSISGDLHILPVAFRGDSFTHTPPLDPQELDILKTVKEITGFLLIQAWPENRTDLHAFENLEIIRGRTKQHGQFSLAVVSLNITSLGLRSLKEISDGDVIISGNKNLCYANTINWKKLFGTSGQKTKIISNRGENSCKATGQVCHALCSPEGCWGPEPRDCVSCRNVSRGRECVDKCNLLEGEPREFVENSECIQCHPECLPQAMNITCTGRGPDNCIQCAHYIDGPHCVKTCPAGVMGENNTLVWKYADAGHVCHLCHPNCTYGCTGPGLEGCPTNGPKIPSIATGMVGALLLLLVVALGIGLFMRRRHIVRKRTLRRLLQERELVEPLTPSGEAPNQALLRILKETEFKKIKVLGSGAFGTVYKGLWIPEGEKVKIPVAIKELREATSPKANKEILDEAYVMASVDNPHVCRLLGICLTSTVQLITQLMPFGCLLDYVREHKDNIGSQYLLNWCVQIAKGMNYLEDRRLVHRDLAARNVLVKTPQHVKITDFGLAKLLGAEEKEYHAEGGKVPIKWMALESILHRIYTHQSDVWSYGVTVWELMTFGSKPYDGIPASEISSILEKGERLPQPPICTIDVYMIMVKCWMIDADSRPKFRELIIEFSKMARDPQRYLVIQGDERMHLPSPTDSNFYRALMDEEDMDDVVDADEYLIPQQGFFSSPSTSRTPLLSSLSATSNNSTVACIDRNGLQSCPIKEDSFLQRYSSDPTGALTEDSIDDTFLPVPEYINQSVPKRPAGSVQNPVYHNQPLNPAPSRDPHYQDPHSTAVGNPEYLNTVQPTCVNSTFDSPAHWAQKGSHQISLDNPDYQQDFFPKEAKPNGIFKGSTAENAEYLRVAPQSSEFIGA

SMILES | composite z-score [1] | composite z-score [2] | composite z-score [3] | z-score [4] | composite z-score [5] | composite z-score [6] | composite z-score [7] | composite z-score [8] | composite z-score [9] | composite z-score [10] | composite z-score [11] | z-score [12] | composite z-score [13] | composite z-score [14] | composite z-score [15] | composite z-score [16] | composite z-score [17] | composite z-score [18] | composite z-score [19] | composite z-score [20]
C[N+](C)(C)CCCC[C@@H]1NC(=O)[C@@H]2C[C@H](C(=O)NCCCCCN)[C@H](c3cccc(OCCO)c3)N2C1=O | 1.07 | 0.0277 | 0.356 | -0.657 (inactive) | 1.12 | 1.3 | -0.167 | -0.144 | -0.17 | -0.68 | 1.32 | -0.0028 | -0.202 | 1.7 | 1.12 | -0.289 | -0.256 | 0.422 | 0.987 | 0.932
C=CCOC(=O)[C@H]1[C@@H]2C(=O)O[C@@H](c3ccccc3)[C@@H](c3ccccc3)N2[C@@H](c2ccc(OCCOC(=O)[C@@H]3C[C@@H]4C(=O)N[C@@H](CCCCN(C)C)C(=O)N4[C@@H]3c3ccc(O)cc3)cc2)[C@]12C(=O)Nc1ccc(I)cc12 | 1.04 | 0.26 | -0.0178 | -0.433 (inactive) | 0.735 | 1.32 | 0.537 | 1.08 | 1.06 | -0.389 | -0.562 | -2.99 | 0.698 | 0.134 | -0.547 | -0.113 | 0.462 | 1.18 | 1.36 | 1.32
O=C1C2C=CC(C(O)c3c(F)cccc3Cl)N(Nc3ccccc3)C2C(=O)N1c1ccccc1 (stereo not given) | 0.741 | 0.532 | 0.256 | -0.00944 (inactive) | 0.581 | 1.3 | 0.271 | 1.34 | 0.236 | 0.672 | 1.46 | -0.927 | 0.407 | 1.46 | 0.546 | 0.0775 | 0.969 | 1.59 | 0.765 | 0.933
COC(=O)[C@@]1(Cc2ccccc2)[C@H]2c3cc(C(=O)N(C)C)n(CCSCCO)c3C[C@H]2CN1C(=O)c1ccccc1 | 0.751 | 0.692 | 0.829 | -1.48 (inactive) | 0.3 | -0.205 | -0.348 | -0.353 | -0.772 | 0.442 | 0.933 | -1.34 | -0.654 | 1.26 | 0.786 | 0.117 | 0.383 | 1.66 | 0.0664 | 0.317
CC1CC/C=C\[C@H]2OC34C=CCN(Cn5nnc6ccccc65)C(=O)[C@H]3N(C(CO)C(C)C)C(=O)[C@@H]4C2C(=O)O1 (stereo not given in full) | 0.868 | -0.165 | 0.547 | 0.209 (inactive) | -0.103 | -0.108 | -0.675 | -0.551 | -0.877 | 0.459 | 0.696 | 0.238 | -1.19 | -0.195 | -0.607 | -0.175 | 0.0141 | 0.356 | 0.64 | 2.2
CCCN1C(=O)[C@]2(CCS(=O)(=O)c3ccccc3)N=C(c3ccc(OCCCO)cc3)O[C@@H]2c2ccccc21 | 1.19 | 0.0947 | 0.766 | -0.707 (inactive) | 0.533 | 1.32 | 0.0338 | 1.05 | 0.125 | 0.916 | 1.42 | -2.49 | 0.16 | 3.15 | -0.0613 | -0.0643 | 0.0893 | -0.153 | 1.74 | 1.14
CCCCC(=C=CC[C@@H](O)c1ccccc1OCCO)CCO | -0.189 | 0.0035 | 0.001 | 0.579 (inactive) | 0.209 | -1.3 | -0.903 | -0.375 | -0.382 | 0.857 | -0.0803 | -0.23 | -0.855 | 0.184 | 0.23 | -0.147 | -0.366 | -0.034 | 0.212 | -0.0423
CN1C(=O)C2C=CC(C(O)Cc3ccccc3)N(Nc3ccccc3)C2C1=O (stereo not given) | 0.36 | 0.645 | 0.898 | -0.00929 (inactive) | 0.235 | -0.442 | -0.389 | -0.0978 | -0.549 | 0.437 | 0.343 | -0.12 | -0.244 | 1.08 | 0.85 | -0.0738 | -0.153 | 0.338 | 0.439 | 0.428
COC(=O)[C@@]1(Cc2ccc(F)cc2)[C@@H]2[C@@H](CC(=O)[C@H]2CC(=O)C(=O)N(C)C)CN1C(=O)c1ccccc1 | 0.532 | 1.21 | 1.19 | -0.191 (inactive) | 0.849 | 1.09 | 0.251 | 1.32 | -0.598 | 0.793 | 1.44 | -2.53 | -0.211 | 1.29 | 0.352 | 0.24 | 0.522 | 1.41 | 1.08 | 1.15
COc1ccc([C@H]2OC[C@@H]3CC4(CC=CC4)C(=O)N32)cc1 | 0.165 | -0.231 | -0.147 | -0.297 (inactive) | 0.93 | 0.784 | 1.04 | 1.31 | 1.42 | 1.25 | 0.659 | 0.0751 | 0.935 | -1.18 | -1.99 | -0.124 | -0.0146 | -0.196 | -0.251 | 0.144
C=CC[C@@]1(C(=O)NCc2ccccc2)N=C(c2ccc(OCCCO)cc2)O[C@@H]1c1ccccc1N=[N+]=[N-] | 0.888 | 0.925 | 1.02 | -1.35 (inactive) | 1.22 | -0.119 | -0.104 | 0.751 | -0.295 | 0.817 | 1.25 | -0.874 | -0.258 | 1.17 | 0.399 | 0.0839 | 0.171 | 1.74 | 1.44 | 1.82
